# Assay results taken from PubChem BioAssay.
# Values without a mark were called inactive. For some assays here: Results with a measured potency or affinity are listed apart. Calls of active or inactive are those of the source. Unless noted, how the calls were made is not given here.
# Columns and labels:
# [1] = antimalarial activity against Dd2 strain (AID 2302;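 active means growth inhibition above 50% at the single 2 µM test dose, taken to imply half-maximal potency below 2 µM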;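 further: 0% = DMSO untreated growth and 100% = chloroquine plus artemisinin killed control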); settings: P. falciparum Dd2 in RBCs, LDH growth readout, 72 h; at 2 µM; active compounds read high
# [2] = human hepatoma cell viability loss – ATP luminescence, cytotoxicity control for P. falciparum antimalarial project, primary screen (AID 2303;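 active means inhibition above 50%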;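 further: 0% = DMSO wells and 100% = digitonin-killed cells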); settings: HepG2 viability, 24-48 h, at 10 µM, active compounds read high
# [3] = target: L-lactate dehydrogenase (Plasmodium falciparum (isolate CDC / Honduras)) (UniProt Q27743); experiment: PfLDH activity inhibition – cell lysate, 3D7 strain, counter-screen for P. falciparum growth inhibition project (AID 2304);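 further: 0% = vehicle and 100% = reference inhibitor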; settings: P. falciparum 3D7 crude extract, LDH APAD/NBT absorbance; at 2 µM; active compounds read high
# Chain of L-lactate dehydrogenase (Plasmodium falciparum (isolate CDC / Honduras)) (Q27743 whole entry, looked up): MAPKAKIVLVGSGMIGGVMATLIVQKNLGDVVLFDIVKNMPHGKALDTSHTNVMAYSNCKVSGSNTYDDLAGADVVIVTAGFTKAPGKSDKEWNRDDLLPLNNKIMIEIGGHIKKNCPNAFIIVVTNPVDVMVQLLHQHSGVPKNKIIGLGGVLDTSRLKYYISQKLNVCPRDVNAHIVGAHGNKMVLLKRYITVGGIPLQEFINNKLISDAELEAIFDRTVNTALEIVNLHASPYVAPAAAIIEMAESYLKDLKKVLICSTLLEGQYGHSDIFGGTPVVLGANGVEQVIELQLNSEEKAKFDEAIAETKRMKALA
# [4] = inhibition of 3D7 malaria parasite growth – strain 3D7 (AID 2306);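 further: 0% = DMSO wells and 100% = chloroquine plus artemisinin control wells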; settings: P. falciparum 3D7 erythrocytic growth, LDH absorbance, 72 h; at 2 µM; active compounds read high
# [5] = target: Calcium-dependent protein kinase 1 (Plasmodium falciparum (isolate 3D7)) (UniProt P62344); experiment: PfCDPK1 kinase inhibitors, biochemical, TCAMS library (AID 1159585; cut-off not given, nearly all actives have IC50 up to about 0.98 µM;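 further: inhibitors leave more ATP so luminescence rises with inhibition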); settings: recombinant PfCDPK1, Kinase-Glo ATP depletion luminescence
# Chain of Calcium-dependent protein kinase 1 (Plasmodium falciparum (isolate 3D7)) (P62344 whole entry, looked up): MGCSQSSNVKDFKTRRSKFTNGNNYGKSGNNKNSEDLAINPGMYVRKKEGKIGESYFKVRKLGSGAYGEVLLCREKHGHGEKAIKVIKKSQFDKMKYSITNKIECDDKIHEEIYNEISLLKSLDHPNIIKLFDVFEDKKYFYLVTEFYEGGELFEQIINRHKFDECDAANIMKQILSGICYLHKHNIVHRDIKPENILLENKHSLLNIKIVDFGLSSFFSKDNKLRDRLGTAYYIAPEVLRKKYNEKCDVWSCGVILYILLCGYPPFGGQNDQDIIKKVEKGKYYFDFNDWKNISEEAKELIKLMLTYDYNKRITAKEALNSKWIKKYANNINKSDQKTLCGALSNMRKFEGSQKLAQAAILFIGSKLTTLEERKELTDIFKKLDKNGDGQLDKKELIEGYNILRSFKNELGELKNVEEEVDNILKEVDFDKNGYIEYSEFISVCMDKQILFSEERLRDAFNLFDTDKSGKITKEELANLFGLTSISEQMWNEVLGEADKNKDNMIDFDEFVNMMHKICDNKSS
# [6] = target: Plasmodium falciparum protein kinase 6 (PK6, PF3D7_1337100) (UniProt Q8IDW1); experiment: PfPK6 kinase inhibitors, biochemical, TCAMS library (AID 1159586); settings: recombinant PfPK6, Kinase-Glo ATP depletion luminescence
# Chain of Plasmodium falciparum protein kinase 6 (PK6, PF3D7_1337100) (Q8IDW1 1-305): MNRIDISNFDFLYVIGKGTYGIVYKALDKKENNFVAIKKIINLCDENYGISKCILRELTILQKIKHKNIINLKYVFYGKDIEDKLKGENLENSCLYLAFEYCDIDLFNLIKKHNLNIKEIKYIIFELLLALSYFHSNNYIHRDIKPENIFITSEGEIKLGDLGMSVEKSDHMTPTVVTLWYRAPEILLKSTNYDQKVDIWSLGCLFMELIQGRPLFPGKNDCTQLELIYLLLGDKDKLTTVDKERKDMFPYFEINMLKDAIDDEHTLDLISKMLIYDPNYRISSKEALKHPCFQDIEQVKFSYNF
# [7] = target: Protein kinase 7 (PK7), Plasmodium falciparum 3D7 (PF3D7_0213400) (UniProt Q7YTF7); experiment: inhibition of Plasmodium PK7 catalytic activity – biochemical, TCAMS antimalarial set, Kinase-Glo luminescence (AID 1159587); settings: recombinant PfPK7, Kinase-Glo ATP depletion luminescence
# Chain of Protein kinase 7 (PK7), Plasmodium falciparum 3D7 (PF3D7_0213400) (Q7YTF7 1-343): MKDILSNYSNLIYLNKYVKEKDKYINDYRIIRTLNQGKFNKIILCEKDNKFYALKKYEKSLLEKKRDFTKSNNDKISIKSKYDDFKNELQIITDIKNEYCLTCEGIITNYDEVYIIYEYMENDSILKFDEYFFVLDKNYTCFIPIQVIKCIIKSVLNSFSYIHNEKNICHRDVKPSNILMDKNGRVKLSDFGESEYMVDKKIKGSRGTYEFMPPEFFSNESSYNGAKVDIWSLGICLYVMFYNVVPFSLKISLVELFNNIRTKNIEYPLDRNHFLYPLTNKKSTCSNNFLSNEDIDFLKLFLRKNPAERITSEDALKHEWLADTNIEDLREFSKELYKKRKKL
# [8] = target: Calcium-dependent protein kinase 4 (Plasmodium falciparum (isolate 3D7)) (UniProt Q8IBS5); experiment: PfCDPK4 kinase inhibitors, biochemical, TCAMS library (AID 1159588; cut-off not given, nearly all actives have IC50 up to about 0.91 µM); settings: recombinant PfCDPK4, Kinase-Glo ATP depletion luminescence
# Chain of Calcium-dependent protein kinase 4 (Plasmodium falciparum (isolate 3D7)) (Q8IBS5 whole entry, looked up): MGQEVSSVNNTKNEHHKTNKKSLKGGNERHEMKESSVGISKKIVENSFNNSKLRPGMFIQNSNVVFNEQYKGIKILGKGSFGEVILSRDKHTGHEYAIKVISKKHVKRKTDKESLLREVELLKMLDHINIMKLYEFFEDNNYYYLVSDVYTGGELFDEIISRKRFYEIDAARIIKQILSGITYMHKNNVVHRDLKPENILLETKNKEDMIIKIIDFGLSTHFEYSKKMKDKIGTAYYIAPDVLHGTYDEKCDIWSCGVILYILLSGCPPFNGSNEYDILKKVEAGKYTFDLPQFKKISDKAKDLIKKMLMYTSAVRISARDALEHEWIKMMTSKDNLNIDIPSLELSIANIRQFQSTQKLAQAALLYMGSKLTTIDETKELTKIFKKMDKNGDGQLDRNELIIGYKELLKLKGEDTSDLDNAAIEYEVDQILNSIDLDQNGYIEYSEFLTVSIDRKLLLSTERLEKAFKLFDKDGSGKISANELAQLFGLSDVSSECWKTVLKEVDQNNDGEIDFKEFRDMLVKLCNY
SMILES,growth inhibition [1],inhibition [2],inhibition [3],growth inhibition [4],outcome [5],outcome [6],outcome [7],outcome [8]
CCCc1cc(C)ccc1OCCCON1C(N)=NC(N)=NC1(C)C,97% (active),64% (active),2%,97% (active),inactive,inactive,inactive,inactive
CCN1CCN(c2ccc(NC(=O)c3cc4c(C)nn(-c5ccccc5)c4s3)cc2C)CC1,81% (active),32%,5%,101% (active),inactive,inactive,inactive,inactive
Nc1cccc(-c2ccc3ccnc(N)c3c2)c1,66% (active),30%,-7%,91% (active),inactive,inactive,inactive,inactive
NS(=O)(=O)c1cccc(-c2ccc3ncc(N4CCOCC4)nc3c2)c1,74% (active),17%,-4%,96% (active),inactive,inactive,inactive,inactive
CCOc1cc(C)ccc1NC1CCN(CCCCNC(=O)c2ccc(NC(=O)c3ccc(Cl)cc3)cc2)CC1,70% (active),17%,-2%,101% (active),inactive,inactive,inactive,inactive
Cc1ccc(C)c(Cn2ccc3nc(Cl)nc(Cl)c32)c1,68% (active),-10%,-2%,95% (active),inactive,inactive,inactive,inactive
CCN(CC)c1ccccc1CNC(=O)c1cc(Cl)c(N)cc1OC,94% (active),6%,-1%,97% (active),inactive,inactive,inactive,inactive
O=C(Nc1ccc(F)c(Cl)c1)c1cc([N+](=O)[O-])cc2cn[nH]c12,67% (active),32%,-4%,100% (active),inactive,inactive,inactive,inactive
O=[N+]([O-])c1ccc(N2CCCN(C(=S)Nc3ccc(F)cc3Br)CC2)nc1,99% (active),4%,-3%,100% (active),inactive,inactive,inactive,inactive
COc1ccc(C2SCC(=O)N2CCc2ccc(OC)c(OC)c2)cc1 (stereo not given),2%,19%,1%,96% (active),inactive,inactive,inactive,inactive
N=c1n(CCN2CCCCC2)c2ccccc2n1CC(O)c1ccc(Cl)c(Cl)c1 (stereo not given),97% (active),50% (active),-2%,97% (active),inactive,inactive,inactive,inactive
Cc1ccccc1Nc1nc(NCCc2ccccc2)nc2ccccc12,18%,32%,-1%,82% (active),inactive,inactive,inactive,inactive
COc1cc(C)nc2ccc(NC(=O)Nc3ccccc3[N+](=O)[O-])cc12,58% (active),6%,-1%,101% (active),inactive,inactive,inactive,inactive
COc1ccc(OC)c(-c2ccc(O)c(CNCC(C)c3ccccc3)c2)c1 (stereo not given),96% (active),26%,-2%,98% (active),inactive,inactive,inactive,inactive
COc1ccc(NC(=O)c2ccc3cc4ccccc4cc3c2)cc1N1CCN(C)CC1,29%,38%,1%,86% (active),inactive,inactive,inactive,inactive
NCCC(=O)Nc1ccc(-c2cnc3[nH]cc(-c4ccc(C(=O)O)cc4)c3c2)cn1,67% (active),-8%,3%,99% (active),inactive,inactive,inactive,inactive
CCCNCc1ccc(-c2ccc(CN(CCOC)C(=O)CCC(=O)c3ccc(OC)c(F)c3)cc2)nc1,47%,13%,-7%,100% (active),inactive,inactive,inactive,inactive
COc1ccc(CNCc2ccc(F)cc2)cc1-c1cccc(S(=O)(=O)NCCN2CCCC2)c1,54% (active),43%,-3%,101% (active),inactive,inactive,inactive,inactive
O=C(NCc1cccc(Br)c1)c1ccc(CNC2CCN(Cc3ccccc3)CC2)cc1,49%,3%,4%,100% (active),inactive,inactive,inactive,inactive
O=C(Nc1ccc(Br)cc1)N(CCN1CCOCC1)CC(O)COCc1ccc(F)cc1 (stereo not given),3%,5%,-1%,90% (active),inactive,inactive,inactive,inactive

SMILES,growth inhibition [1],inhibition [2],inhibition [3],growth inhibition [4],outcome [5],outcome [6],outcome [7],outcome [8]
COc1cc(-n2cnc3cc(-c4ccc([N+](=O)[O-])cc4)sc3c2=O)ccc1OCCN1CCCC1,79% (active),44%,-4%,97% (active),inactive,inactive,inactive,inactive
O=C(Nc1cccc(-c2ccc(-c3nc4ccc(F)cc4[nH]3)cc2)c1)Nc1ccc(F)c(F)c1F,98% (active),53% (active),3%,98% (active),inactive,inactive,inactive,inactive
COc1cc(Cc2cnc(N)nc2N)c2ccsc2c1OC,4%,5%,0%,92% (active),inactive,inactive,inactive,inactive
S=C(Nc1cccc(Cl)c1)NC1CCN(c2ccnc3cc(Cl)ccc23)C1 (stereo not given),89% (active),16%,-3%,100% (active),inactive,inactive,inactive,inactive
COc1ccc2c(=O)ccn(CCN3CCC(NCc4ccc5c(n4)NC(=O)CS5)CC3)c2c1,99% (active),7%,1%,98% (active),inactive,inactive,inactive,inactive
CC(C)N(Cc1cnc2nc(N)nc(N)c2n1)c1ccc(Cl)c(Cl)c1,98% (active),63% (active),-3%,101% (active),inactive,inactive,inactive,inactive
Cc1noc(C)c1-c1ccc2c(Nc3ccccc3C(C)(C)C)c(C(=O)NCc3ccccc3)cnc2c1,89% (active),20%,-1%,99% (active),inactive,inactive,inactive,inactive
COc1cc2nc(N3CC(C)N(C(=O)Cc4ccc(-c5ccccc5)cc4)C(C)C3)nc(N)c2cc1OC (stereo not given),12%,26%,-5%,100% (active),inactive,inactive,inactive,inactive
CCc1ccccc1-c1csc(C(=O)NCC2CCN(Cc3ccc(C(C)(C)C)cc3)C2)c1 (stereo not given),15%,25%,-2%,90% (active),inactive,inactive,inactive,inactive
O=C(/C=C/c1cccc(Br)c1)NCCCCCN1CCC(c2c[nH]c3ccccc23)CC1,15%,38%,0%,100% (active),inactive,inactive,inactive,inactive
CN(C)CCN1CCN(CCCN2c3ccccc3Sc3ccc(C(F)(F)F)cc32)CC1,61% (active),98% (active),-2%,99% (active),inactive,inactive,inactive,inactive
O=C(Nc1cccc(-c2cccc(-c3nc4ccc(C(F)(F)F)cc4[nH]3)c2)c1)Nc1ccc(F)c(F)c1F,100% (active),71% (active),6%,99% (active),inactive,inactive,inactive,inactive
COc1ccc(CNCc2ccccc2)cc1-c1ccc(S(=O)(=O)NCCN2CCCC2)c(F)c1,42%,29%,5%,87% (active),inactive,inactive,inactive,inactive
CCc1c[nH]c2c(N3CCCCS3(=O)=O)cc(C(=O)N[C@@H](Cc3ccccc3)[C@H](O)CNCc3cccc(OC)c3)cc12,91% (active),0%,-3%,86% (active),inactive,inactive,inactive,inactive
Nc1ccnc2ccc(OCCCCCCc3ccccc3)cc12,99% (active),96% (active),1%,100% (active),inactive,inactive,inactive,inactive
COc1cc(C(=O)NC2CCN(Cc3ccccc3)CC2)ccc1-c1nc2cc(Cl)c(C)cc2[nH]1,97% (active),-3%,0%,99% (active),inactive,inactive,inactive,inactive
Cc1cccc2[nH]c(-c3cccc(-c4ccc(NC(=O)C(=O)c5cccn5C)cc4)c3)nc12,46%,45%,-1%,101% (active),inactive,inactive,inactive,inactive
CC(C)(C)c1ccc2nccc(Nc3cccc(O)c3)c2c1,100% (active),8%,0%,99% (active),inactive,inactive,inactive,inactive
Cc1cc(NN=Cc2cccc(F)c2)c2cccc(C)c2n1,53% (active),14%,5%,100% (active),inactive,inactive,inactive,inactive
CC(C)c1ccc(S(=O)(=O)N(c2ccc3c(c2)OCO3)C2CCN(Cc3ccccc3)C2)cc1 (stereo not given),92% (active),1%,0%,100% (active),inactive,inactive,inactive,inactive
